Inconclusive results are not listed. Calls of active or inactive are those of the source. Calls follow the shape of the dose curve; as a rule, active = well fitted curve in the direction sought with a large enough effect; inconclusive = small, poorly fitted or top-dose-only effect, or another doubt; inactive = no such curve, though single readings can be large; an effect the other way counts as inactive or inconclusive.
Experiments:
[1] = Cellular Toxicity (caspase-3) N2a (AID 665); conditions: N2a cells, luminescence, normalized: DMSO 0%, 10 µM staurosporine 100%; at 92.2 µM (top of the series);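 also: compound exposure lasted 16 h at 37 °C before readout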
Procedure, shortened: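 Mouse N2a neuroblastoma cells, 1500 per well, treated 16 h at 37 °C in complete medium; caspase-3/7 activity by Caspase-Glo luminescence after 1 h. Normalized to DMSO and 10 uM staurosporine; AC50 from Hill fits.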

[2] = Cellular Toxicity (caspase-3) NIH 3T3 (AID 666);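 also: caspase signal read after 16 h compound exposure; 0% = DMSO basal and 100% = 100 µM tamoxifen stimulation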
Procedure, shortened: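 Mouse NIH 3T3 fibroblasts (1000/well) treated 16 h at 37 C; caspase-3/7 activity measured by Caspase-Glo 3/7 luminescence after 20 min. Normalized to DMSO and 100 uM tamoxifen; AC50 from Hill fits.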

[3] = Cellular Toxicity (caspase-3) Renal Proximal Tubule (AID 667); conditions: renal proximal tubule cells; at 91.7 µM (top of the series), primary cells freshly taken from rat, solvent-only wells 0%, staurosporine 100% unless noted;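 also: cells exposed to compound for 16 hours at 37 °C before detection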
Procedure, shortened: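 In qHTS format, rat primary proximal tubule cells seeded at 1000 per well are exposed to compounds for 16 hours at 37 °C. An increase in Caspase-Glo 3/7 luminescence indicates caspase activation.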

[4] = biological target: Cytochrome P450 3A4 (Homo sapiens) (UniProt P08684); experiment: qHTS Assay for Inhibitors and Substrates of Cytochrome P450 3A4 (AID 884); also: % is scaled to controls: 0 for no effect and ±100 for the full control effect; nearly all actives have a fitted effect of over 50% in size
Chain of Cytochrome P450 3A4 (Homo sapiens) (P08684 whole entry, looked up): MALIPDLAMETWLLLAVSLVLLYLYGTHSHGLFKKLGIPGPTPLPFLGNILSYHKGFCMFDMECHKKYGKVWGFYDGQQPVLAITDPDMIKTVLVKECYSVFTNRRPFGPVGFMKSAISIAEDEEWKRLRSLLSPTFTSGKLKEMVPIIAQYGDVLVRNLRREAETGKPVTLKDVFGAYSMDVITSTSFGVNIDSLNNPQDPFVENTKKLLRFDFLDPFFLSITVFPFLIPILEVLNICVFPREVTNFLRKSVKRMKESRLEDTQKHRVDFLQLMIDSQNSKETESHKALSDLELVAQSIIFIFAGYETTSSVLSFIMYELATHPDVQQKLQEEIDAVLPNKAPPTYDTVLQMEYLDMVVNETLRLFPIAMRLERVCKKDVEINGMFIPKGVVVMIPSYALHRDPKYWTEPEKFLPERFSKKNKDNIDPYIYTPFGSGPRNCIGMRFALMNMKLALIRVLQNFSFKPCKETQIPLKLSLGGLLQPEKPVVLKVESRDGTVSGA
Procedure, shortened: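 20 nM human CYP3A4 with 25 uM Luciferin-PPXE (at KM) in 200 mM KPO4, preincubated 10 min with compound; NADPH regeneration started a 60 min RT reaction. Luciferin detected by luminescence, normalized to 57 uM ketoconazole as full inhibition.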

[5] = Cell Viability - LYMP2-001 (AID 921);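 also: 0% = DMSO only and full inhibition = tetraoctylammonium bromide control wells; nearly all actives have a fitted effect of over 70% in size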
Procedure, shortened: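 qHTS, 1536-well; lymphoblastoid cells, 24 hr compound, 37 C; ATP by CellTiter-Glo, 30 min RT; luminescence; Hill-fit AC50.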

[6] = MultiTox-Fluor Cytotoxicity Assay - LYMP1-001 - Dead Cells (AID 946)
Procedure, shortened: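 Cytotoxicity as increased dead-cell protease fluorescence (bis-AAF-R110, 485/520 nm), read 60 min after MultiTox-Fluor reagent. Human lymphoblastoid line exposed 16 h; Hill-fitted AC50, with DMSO as 0% and 15 uM tetraoctylammonium bromide as 100%.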

[7] = MultiTox-Fluor Cytotoxicity Assay - LYMP1-001 - Live Cells (AID 947);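 also: 0% = DMSO only and full inhibition = tetraoctylammonium bromide control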
[8] = Cell Viability - LYMP1-002 - Assay at 16 hr (AID 948);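 also: 0% = DMSO alone and full effect = 92 µM tetraoctylammonium bromide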
Procedure, shortened: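 Acute cytotoxicity is scored as a concentration-dependent fall in intracellular ATP in a human lymphoblastoid line (LYMP1-002) after 16 hr compound exposure at 37 C, measured by luciferase luminescence.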

[9] = MultiTox-Fluor Cytotoxicity Assay - LYMP1-002 - Live Cells (AID 955); also: % is scaled to controls: 0 for no effect and ±100 for the full control effect
Procedure, shortened: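 Human lymphoblastoid LYMP1-002 cells, 2500/well, treated 16 h at 37 C in complete medium. Live-cell protease activity via GF-AFC fluorescence (Ex/Em 405/510) after 60 min reagent incubation; AC50 from Hill fits.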

[10] = MultiTox-Fluor Cytotoxicity Assay - LYMP1-002 - Dead Cells (AID 960); also: nearly all actives have a fitted effect of over 60% in size
Procedure, shortened: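 Human lymphoblastoid LYMP1-002 cells, 2500/well, treated 16 h at 37 C; dead-cell protease cleavage of bis-AAF-R110 read by fluorescence (485/520); normalized to DMSO and 15 uM tetraoctylammonium bromide; AC50 from Hill fit.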

[11] = MultiTox-Fluor Cytotoxicity Assay - LYMP1-003 - Dead Cells (AID 961); also: nearly all actives have a fitted effect of over 70% in size
Procedure, shortened: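 Dead-cell protease release, detected as bis-AAF-R110 fluorescence at 485/520 nm, was measured in LYMP1-003 cells after 16 h compound treatment at 37 C. AC50 values came from Hill-modeled qHTS curves normalized to DMSO (0%) and 15 uM tetraoctylammonium bromide (100%).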

[12] = MultiTox-Fluor Cytotoxicity Assay - LYMP1-003 - Live Cells (AID 962);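 also: 0% = DMSO only and full loss = 92 µM tetraoctylammonium bromide; cytotoxic hits lower the live-cell protease signal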
Procedure, shortened: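 LYMP1-003 lymphoblastoid cells, 2500/well in complete medium, treated 16 h at 37 C; live-cell protease cleavage of GF-AFC read by fluorescence (Ex/Em 405/510) after 60 min reagent; AC50 from Hill fits of concentration-response.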

[13] = Cell Viability - LYMP1-003 - Assay at 24 hr (AID 963);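 also: plate controls were DMSO only for no effect and tetraoctylammonium bromide positive control for full effect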
Procedure, shortened: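 Human lymphoblastoid LYMP1-003 cells, 2500/well, treated 24 h at 37 C in complete medium. Viability read as intracellular ATP by CellTiter-Glo luminescence after 30 min at room temperature; AC50 from Hill-equation fits of qHTS concentration-response.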

[14] = Cell Viability - LYMP1-003 - Assay at 40 hr (AID 964); also: % is scaled to controls: 0 for no effect and ±100 for the full control effect; nearly all actives have a fitted effect of over 60% in size
Procedure, shortened: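 LYMP1-003 human lymphoblastoid cells, 2500/well, preincubated 5 h at 37 C, then treated with compound for 40 h at 37 C. Intracellular ATP read by CellTiter-Glo luminescence after 30 min at room temperature; AC50 from Hill-equation fits.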

[15] = Cell Viability - LYMP2-003 (AID 965);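 also: cells exposed to compounds for 24 h before reading; 0% = DMSO only and full effect = 92 µM tetraoctylammonium bromide; nearly all actives have a fitted effect of over 50% in size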
Procedure, shortened: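 Acute cytotoxicity is scored as a concentration-dependent drop in intracellular ATP, measured by luciferase luminescence in human lymphoblastoid cells treated for 24 hours at 37 C. AC50 values derive from Hill-equation modelling.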

[16] = Cell Viability - LYMP2-004 (AID 966);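 also: plate controls were DMSO only for no effect and tetraoctylammonium bromide control for full effect; nearly all actives have a fitted effect of over 65% in size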
Procedure, shortened: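 Lymphoblastoid LYMP2-004 cells, 2500 per well, were preincubated for 5 hr and then treated with compound for 24 h at 37 C in complete medium. Viability was read as cellular ATP by CellTiter-Glo luminescence, and AC50 values were taken from Hill fits to concentration-response data.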

[17] = Cell Viability - LYMP2-005 (AID 967);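 also: plate controls were DMSO only for no effect and 92 µM tetraoctylammonium bromide control for full effect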
Procedure, shortened: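 qHTS viability screen in LYMP2-005 cells: 24 h at 37 C with compound, ATP luminescence via CellTiter-Glo, AC50 from Hill curves.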

[18] = Cell Viability - LYMP2-011 (AID 969);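 also: cells exposed to compound for 24 hours; 0% = DMSO only and full inhibition = 92 µM tetraoctylammonium bromide; nearly all actives have a fitted effect of over 60% in size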
Procedure, shortened: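 2500 cells/well in complete medium, compound-treated 24 h at 37 C. Viability read as intracellular ATP by CellTiter-Glo luminescence after 30 min at room temperature. AC50 from Hill fits of qHTS concentration-response data.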

[19] = Cell Viability - LYMP2-013 (AID 970);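 also: 0% = DMSO only and full inhibition = tetraoctylammonium bromide control; nearly all actives have a fitted effect of over 55% in size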
Procedure, shortened: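 Human lymphoblastoid LYMP2-013 cells, 2500/well, treated 24 h at 37 C in complete medium; viability as intracellular ATP by CellTiter-Glo luminescence after 30 min. AC50 from Hill fits of qHTS concentration-response.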

[20] = Cell Viability - LYMP2-015 (AID 971);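 also: 0% = DMSO only and full effect = 92 µM tetraoctylammonium bromide; nearly all actives have a fitted effect of over 55% in size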
Procedure, shortened: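 LYMP2-015 human lymphoblastoid cells (2500/well) in complete medium, compound-treated 24 h at 37 C; viability read as cellular ATP by CellTiter-Glo luminescence after 30 min at room temperature. AC50 from Hill-equation fits of qHTS concentration-response data.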

[21] = Cell Viability - LYMP2-019 (AID 973);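 also: 0% = DMSO alone and full effect = 92 µM tetraoctylammonium bromide; nearly all actives have a fitted effect of over 55% in size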
Procedure, shortened: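 Human lymphoblastoid LYMP2-019 cells (2500/well) preincubated 5 h at 37 C, then treated 24 h at 37 C in complete medium. Viability by CellTiter-Glo ATP luminescence after 30 min at room temperature; AC50 from Hill fits.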

[22] = Cell Viability - LYMP2-021 (AID 974);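 also: compound exposure lasts 24 hours at 37 °C; % is scaled to controls: 0 for no effect and ±100 for the full control effect; nearly all actives have a fitted effect of over 55% in size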
Procedure, shortened: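 Human lymphoblastoid LYMP2-021 cells, 2500/well in complete medium, treated 24 hours at 37 C. Intracellular ATP by CellTiter-Glo luminescence (30 min, RT); AC50 from Hill fits of concentration-response.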

[23] = Cell Viability - LYMP2-023 (AID 975)
Procedure, shortened: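 LYMP2-023 human lymphoblastoid cells, 2500/well, preincubated 5 hr at 37 C, then compound-treated 24 hr at 37 C in complete medium. CellTiter-Glo luminescence (ATP) after 30 min at room temperature; AC50 from Hill-equation fits; tetraoctylammonium bromide positive control.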

Cc1ccc([N+](=O)[O-])cc1C
inactive: caspase-3 activation [1] -3.15% | outcome [2] | caspase-3 activation [3] -2.52% | Potency [4] | Potency [5] | Potency [6] | Potency [7] | Potency [8] | outcome [9] | Potency [10] | Potency [11] | Potency [12] | Potency [13] | Potency [14] | Potency [15] | Potency [16] | Potency [17] | Potency [18] | Potency [19] | Potency [20] | Potency [21] | Potency [22] | Potency [23]

Reference: PubChem BioAssay (NCATS)
